Records with an inconclusive call do not appear. A call without a number means that no potency is given here. Calls of active or inactive are those of the source. The call rests on the fitted dose curve; in most records, active means well fitted inhibition curve with a large enough effect; inconclusive means small, poorly fitted or top-dose-only effect; inactive means flat fitted curve, though single readings scatter.

This assay has as its system HEK293T. In words: qHTS assay to identify novel small-molecules to repurpose for Merkel cell carcinoma treatment (AID 1296009). Further: nearly all actives have a fitted effect of over 60% in size. As to conditions: MCC and control cell lines, CellTiter-Glo viability, 72 h; series mostly up to 44.8 µM. The method, boiled down: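 72 hr, 37 degree celsius; NPC 8-pt / MIPE 11-pt dose response; compound pinned in DMSO; CellTiter-Glo, 10 min RT, luminescence; normalized to no-cell and DMSO controls.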
Background: In qHTS, concentration-response curves come from the screen itself.
`CC(C)=CC/C=C(/C)[C@H]1CC[C@]2(C)[C@@H]1[C@H](O)CC1[C@@]3(C)CC[C@H](O)C(C)(C)[C@@H]3[C@@H](O[C@@H]3O[C@H](CO)[C@@H](O)[C@H](O)[C@H]3O[C@@H]3O[C@@H](C)[C@H](O)[C@@H](O)[C@H]3O)C[C@]12C` (stereo partly specified): the Potency result is “inactive”.

Turning to `OC[C@H]1O[C@@H](Oc2cc(O)cc(/C=C/c3ccc(O)cc3)c2)[C@H](O)[C@@H](O)[C@@H]1O`, the Potency result was “inactive”.

With `CC(C)=CCc1ccc(Oc2c(O)cc(C)cc2CO)c(C(=O)O)c1O`, the Potency result is “inactive”.

For the molecule `CC(=O)N(O)CCCCCN1C(=O)CCC1=O`, the Potency result is “inactive”.

As for `CC(C)NC[C@H](O)COc1ccc(CCOCC2CC2)cc1`, the Potency result is “inactive”.

For `C=CCc1ccc(O[C@@H]2O[C@H](CO)[C@@H](O)[C@H](O)[C@H]2O)c(OC)c1`, the Potency result is “inactive”.

The values are drawn from PubChem BioAssay (NCATS).
